Laboratory results taken from PubChem BioAssay (NCI).
“And” between values parts separate entries of the source, which are not always exact repeats. Equal entries are not always repeated. About 83,000 compounds went through this panel and 20% of them were active in at least one assay; those are over-represented in the sample as a whole.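 Growth was measured after 48 h exposure to one concentration of compound in 96-well plates. Values under 10 count as active.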 The source made the active and inactive calls.

Experiments:
Test in all cases: NCI-60 one-dose screen, 48 h (100 = growth as untreated, 0 = no growth, -100 = all killed)
[1] = test system: DU-145 prostate
[2] = test system: K-562 leukemia
[3] = test system: MALME-3M melanoma
[4] = test system: MDA-MB-231 breast
[5] = test system: RXF 393 renal
[6] = test system: SF-268 CNS
[7] = test system: SF-295 CNS
[8] = test system: SF-539 CNS
[9] = test system: UACC-257 melanoma
[10] = test system: M14 melanoma; conditions: 10 µM

Measured: growth

CC[C@@]1(O)C(=O)OCc2c1cc1n(c2=O)Cc2cc3c(CN(C)C)c(O)ccc3nc2-1
inactive: [4]; 10 µM 35.9% and 47.6%
active: [1]; 10 µM -18% | [2]; 10 µM -22.7% | [3]; 10 µM -11% and -39.7% | [7]; 10 µM -31.3% and -15% | [8]; 10 µM -19% and -42.7% | [9]; 10 µM -57.9% and 5.98% | [10] -7.26% and -31.9%
-63.5% (active) and 11.3% (inactive): [5]; 10 µM
6.03% (active) and 13.3% (inactive): [6]; 10 µM

CN(Cc1cnc2nc(N)nc(N)c2n1)c1ccc(C(=O)N[C@@H](CCC(=O)O)C(=O)O)cc1
inactive: [1]; 2.5 µM 31.8% | [1]; 10 µM 39.6% | [2]; 2.5 µM 23.8% | [2]; 10 µM 23.3% | [3]; 2.5 µM 61.6% | [3]; 10 µM 62% | [4]; 2.5 µM 71.1% | [4]; 10 µM 59.9% | [5]; 2.5 µM 18.7% | [5]; 10 µM 13% | [6]; 2.5 µM 36.8% | [6]; 10 µM 25.1% | [7]; 2.5 µM 18.4% | [7]; 10 µM 19.7% | [9]; 10 µM 12%
active: [8]; 2.5 µM -3.25% | [8]; 10 µM -0.266% | [9]; 2.5 µM 9.31%

CC/C(=C(\c1ccccc1)c1ccc(OCCN(C)C)cc1)c1ccccc1
active: [1]; 12.5 µM 9.12% | [2]; 10 µM 0.0322% | [2]; 12.5 µM -38.6% | [3]; 10 µM -67.5% | [3]; 12.5 µM -95.7% | [4]; 12.5 µM -26.4% | [5]; 10 µM -22.4% | [5]; 12.5 µM -56.8% | [7]; 12.5 µM -68% | [8]; 12.5 µM -95.2% | [9]; 10 µM -64.3% | [9]; 12.5 µM -34.3% | [10] -75%
inactive: [1]; 10 µM 65.4% | [4]; 10 µM 45.2% | [6]; 10 µM 56.7% | [6]; 12.5 µM 32.4% | [7]; 10 µM 40.2%

COc1ccc2sc3cccc(NCCN(C)C)c3c(=O)c2c1
59.1% (inactive) and -84.9% (active): [10]
49.8% (inactive) and -8.1% (active): [8]; 10 µM
59.7% (inactive) and -15.9% (active): [5]; 10 µM
42.1% (inactive) and -72.9% (active): [4]; 10 µM
active: [7]; 10 µM -16.7% and -31.7% | [9]; 10 µM -83.3%
17.2% (inactive) and -40.4% (active): [2]; 10 µM
18.6% (inactive) and -90.3% (active): [3]; 10 µM
inactive: [1]; 10 µM 53.6% and 14.8% | [6]; 10 µM 42.9% and 12.4%
